Compounds without any hit were thinned out: in the full panel of roughly 83,000, 20% have a hit.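 Values shown are percent growth following 48 h exposure of cells in 96-well plates to a single concentration of compound; below 10 was considered active.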
What was measured:
Assay in all cases: NCI-60 one-dose screen, 48 h (100 = growth as untreated, 0 = no growth, -100 = all killed)
Conditions in all cases: 10 µM
SK-MEL-2 melanoma = system: SK-MEL-2 melanoma
EKVX NSCLC = system: EKVX NSCLC
SN12C renal = system: SN12C renal
UO-31 renal = system: UO-31 renal
TK-10 renal = system: TK-10 renal
ACHN renal = system: ACHN renal
CAKI-1 renal = system: CAKI-1 renal
A498 renal = system: A498 renal
MOLT-4 leukemia = system: MOLT-4 leukemia
SR leukemia = system: SR leukemia
RPMI-8226 leukemia = system: RPMI-8226 leukemia
OVCAR-8 ovarian = system: OVCAR-8 ovarian
OVCAR-5 ovarian = system: OVCAR-5 ovarian
SK-OV-3 ovarian = system: SK-OV-3 ovarian
IGROV1 ovarian = system: IGROV1 ovarian
OVCAR-3 ovarian = system: OVCAR-3 ovarian
HS 578T breast = system: HS 578T breast
NCI/ADR-RES ovarian = system: NCI/ADR-RES ovarian
OVCAR-4 ovarian = system: OVCAR-4 ovarian

Measured: growth

Clc1ccc(C2=NN=C3C(Cc4ccccc4)=Nc4ccccc4N3C2)cc1
inactive: SK-MEL-2 melanoma 105% | EKVX NSCLC 86% | SN12C renal 83.2% | UO-31 renal 63.1% | TK-10 renal 68.4% | ACHN renal 63.2% | CAKI-1 renal 55.4% | A498 renal 68.5% | MOLT-4 leukemia 61.3% | SR leukemia 25.4% | RPMI-8226 leukemia 49.4% | OVCAR-8 ovarian 75.5% | OVCAR-5 ovarian 90% | SK-OV-3 ovarian 112% | IGROV1 ovarian 83.8% | OVCAR-3 ovarian 65.8% | HS 578T breast 90.1% | NCI/ADR-RES ovarian 74.4%

CC(=O)N[C@H](C(=O)N[C@@H](CCCNC(=N)N)C(=O)N[C@@H](CCCCN)C(=O)N[C@@H](CCCNC(=N)N)C(=O)N[C@]1(C)CCC/C=C\CCC[C@@](C)(C(=O)N[C@@H](CC(C)C)C(=O)N[C@@H](CC(C)C)C(=O)N[C@@H](CCC(N)=O)C(=O)N[C@@H](CCC(=O)O)C(=O)N[C@@H](CCCNC(=N)N)C(=O)N[C@@H](CCC(=O)O)C(=O)N[C@@H](CC(C)C)C(=O)N[C@H](C(=O)N[C@@H](CCC(=O)O)C(N)=O)C(C)C)NC(=O)[C@H](CCCNC(=N)N)NC(=O)[C@H](CC(C)C)NC1=O)C(C)C
inactive: SK-MEL-2 melanoma 101% | EKVX NSCLC 101% | SN12C renal 103% | UO-31 renal 114% | TK-10 renal 96.2% | ACHN renal 109% | CAKI-1 renal 98.9% | A498 renal 116% | MOLT-4 leukemia 105% | SR leukemia 104% | RPMI-8226 leukemia 104% | OVCAR-8 ovarian 104% | OVCAR-5 ovarian 111% | OVCAR-4 ovarian 107% | SK-OV-3 ovarian 108% | IGROV1 ovarian 110% | OVCAR-3 ovarian 109% | HS 578T breast 119% | NCI/ADR-RES ovarian 109%

COc1cc(C(=O)N2CCN(c3cc4c(cc3F)c(=O)c(C(=O)NO)cn4C3CC3)CC2)cc(OC)c1OC
inactive: SK-MEL-2 melanoma 90.2% | EKVX NSCLC 89.5% | SN12C renal 108% | UO-31 renal 92.1% | TK-10 renal 87.4% | ACHN renal 101% | CAKI-1 renal 94.4% | A498 renal 91.4% | MOLT-4 leukemia 103% | SR leukemia 95% | RPMI-8226 leukemia 85.2% | OVCAR-8 ovarian 106% | OVCAR-5 ovarian 98.1% | OVCAR-4 ovarian 101% | SK-OV-3 ovarian 103% | IGROV1 ovarian 110% | OVCAR-3 ovarian 108% | HS 578T breast 105% | NCI/ADR-RES ovarian 100%

O=C(CCc1nnc2sc(-c3cc(O)c(O)c(O)c3)nn12)c1nc2ccccc2[nH]1
inactive: SK-MEL-2 melanoma 111% | EKVX NSCLC 96.7% | SN12C renal 107% | UO-31 renal 83.2% | TK-10 renal 117% | ACHN renal 106% | CAKI-1 renal 100% | A498 renal 75.2% | MOLT-4 leukemia 92.3% | SR leukemia 49.6% | RPMI-8226 leukemia 87% | OVCAR-8 ovarian 94.7% | OVCAR-5 ovarian 117% | SK-OV-3 ovarian 104% | IGROV1 ovarian 109% | OVCAR-3 ovarian 119% | HS 578T breast 88.2% | NCI/ADR-RES ovarian 94.2%

O=C(CCNC(=O)c1nc(-c2ccccc2)n(-c2ccc(Cl)cc2)n1)NO
inactive: SK-MEL-2 melanoma 91.7% | EKVX NSCLC 95.8% | SN12C renal 103% | UO-31 renal 88.3% | TK-10 renal 94.4% | ACHN renal 100% | CAKI-1 renal 97.3% | A498 renal 114% | MOLT-4 leukemia 98% | SR leukemia 98.6% | RPMI-8226 leukemia 103% | OVCAR-8 ovarian 108% | OVCAR-5 ovarian 96.4% | OVCAR-4 ovarian 106% | SK-OV-3 ovarian 92.4% | IGROV1 ovarian 102% | OVCAR-3 ovarian 98.7% | HS 578T breast 107% | NCI/ADR-RES ovarian 109%

CNC(=O)c1cc(Oc2ccc3c(c2)sc2nc(-c4ccc(NC(=O)Nc5ccc(Cl)c(C(F)(F)F)c5)cc4)cn23)ccn1
inactive: SK-MEL-2 melanoma 75.4% | EKVX NSCLC 77.3% | SN12C renal 87.3% | UO-31 renal 73.9% | TK-10 renal 81% | ACHN renal 82.8% | CAKI-1 renal 80.6% | A498 renal 83% | MOLT-4 leukemia 64.2% | SR leukemia 55.5% | RPMI-8226 leukemia 76.1% | OVCAR-8 ovarian 104% | OVCAR-5 ovarian 93.4% | OVCAR-4 ovarian 80.3% | SK-OV-3 ovarian 93.1% | IGROV1 ovarian 78% | OVCAR-3 ovarian 86.9% | NCI/ADR-RES ovarian 89.9%

NC(=O)c1cccc(-n2ccc3cc(NC(=O)Nc4ccc(Cl)c(C(F)(F)F)c4)ccc32)n1
inactive: SK-MEL-2 melanoma 97.2% | EKVX NSCLC 57.7% | SN12C renal 73.4% | UO-31 renal 77.3% | TK-10 renal 83.7% | ACHN renal 71.3% | CAKI-1 renal 61% | A498 renal 56.9% | MOLT-4 leukemia 52% | SR leukemia 91.1% | RPMI-8226 leukemia 70.5% | OVCAR-8 ovarian 72.1% | OVCAR-5 ovarian 93.1% | OVCAR-4 ovarian 77.6% | SK-OV-3 ovarian 94.8% | IGROV1 ovarian 74.5% | OVCAR-3 ovarian 94.7% | HS 578T breast 46.5% | NCI/ADR-RES ovarian 82%

COc1cc(Cc2cc(-c3ccccc3)n[nH]c2=O)cc(OC)c1OC
inactive: SK-MEL-2 melanoma 56.6% | EKVX NSCLC 43.6% | SN12C renal 72.9% | UO-31 renal 58.3% | TK-10 renal 75.5% | ACHN renal 86.4% | CAKI-1 renal 64.6% | A498 renal 69% | MOLT-4 leukemia 30.9% | SR leukemia 25% | RPMI-8226 leukemia 53.5% | OVCAR-8 ovarian 75.2% | OVCAR-5 ovarian 93.1% | OVCAR-4 ovarian 70.1% | SK-OV-3 ovarian 71.2% | IGROV1 ovarian 63.3% | OVCAR-3 ovarian 47.2% | HS 578T breast 68.2% | NCI/ADR-RES ovarian 28.8%
